Compounds with a hit are over-represented: about 2.1% of the library has one in this group of screens.
FUS yeast rescue – qHTS for Suppressors of FUS Proteinopathy: Primary screen using FUS-linked yeast assay. S. cerevisiae FUS-expressing, growth rescue, OD600, 24 h. Potency, µM (highest dose often 76.6 µM), actives largely listed as activators. 0.24% of 390,000 active. AID 1347120, 2019; note: nearly all actives have a fitted effect of over 55% in size
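Yeast expressing FUS under galactose induction, OD 0.005 in 2% galactose medium; compounds in a dilution series, 24 h at 30C. Growth rescue by absorbance at 600 nm; CP55940 positive control, DMSO negative.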
Abeta rescue – qHTS for compounds that reverse cellular toxicity of Amyloid beta (A-beta) peptide in yeast: Primary Screen; yeast expressing A-beta42, growth rescue, OD600, 48 h; response scale: 0% DMSO, 100% iron-clioquinol control; Potency, µM (titrated, usually from 46.1 µM), actives largely listed as activators; 0.063% of 410,000 active; AID 1347071, 2019; note: nearly all actives have a fitted effect of over 55% in size
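Growth rescue measured by 600 nm absorbance after 48 h yeast culture at 30 C with compound. Values normalized between DMSO and an equimolar ferric chloride plus clioquinol control.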
TDP-43 yeast inh – qHTS of TDP-43 Inhibitors | TDP-43 expressing yeast growth rescue, BacTiter-Glo, 24 h | Potency, µM (highest dose often 46.1 µM), usual class: activators | 1.8% of 410,000 active; note: nearly all actives have a fitted effect of over 50% in size
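Yeast expressing TDP-43 (pregrown in raffinose, seeded at OD600=0.02 in galactose medium) exposed to compounds 24 hr at 30 deg C. Growth read by BacTiter-Glo luminescence; rescue of toxicity appears as increased signal.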
TSG101-PTAP inh – qHTS Assay for Iinhibitors of HIV-1 Budding by Blocking the Interaction of PTAP/TSG101 | AID 493005, 2010 | Potency, µM (series often up to 115 µM), actives largely listed as inhibitors | Tumor susceptibility gene 101 protein (Homo sapiens), Q99816 | 340,000 tested, under 10 active | Fluorescence polarization, FITC-PTAP peptide / Tsg101 binding; active = well fitted inhibition curve with a large enough effect in the main read-out, with a control signal flat, not every such curve was filed as active; inconclusive = small, poorly fitted or top-dose-only effect, or effect the other way, or a change in a side signal; inactive = no such curve, though single readings can be large or run the other way
Target sequence (Q99816 whole entry, looked up): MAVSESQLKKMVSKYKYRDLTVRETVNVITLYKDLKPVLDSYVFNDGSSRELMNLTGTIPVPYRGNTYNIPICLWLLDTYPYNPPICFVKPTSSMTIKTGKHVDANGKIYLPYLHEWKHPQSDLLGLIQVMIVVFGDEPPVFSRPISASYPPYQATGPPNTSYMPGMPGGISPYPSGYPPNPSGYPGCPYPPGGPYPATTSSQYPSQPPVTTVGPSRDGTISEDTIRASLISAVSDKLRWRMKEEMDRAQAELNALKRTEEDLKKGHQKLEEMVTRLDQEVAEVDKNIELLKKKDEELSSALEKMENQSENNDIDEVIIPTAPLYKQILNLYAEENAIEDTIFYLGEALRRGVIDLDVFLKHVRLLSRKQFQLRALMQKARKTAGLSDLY
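Fluorescence anisotropy tracks displacement of a FITC-tagged PTAP peptide (50 nM) from the Tsg101 binding domain (10 uM), following a 20 min room-temperature incubation at pH 7.5.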
aSyn rescue – qHTS of alpha-syn Inhibitors; Yeast expressing alpha-synuclein, growth rescue, BacTiter-Glo, 24 h; Potency, µM (top dose mostly 46.1 µM), most hits filed as activators; 0.14% of 370,000 active; note: nearly all actives have a fitted effect of over 65% in size
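Galactose-induced alpha-syn yeast (OD600=0.02, raffinose-pregrown) + pinned cpd, 24 hr, 30 deg C; growth by BacTiter-Glo luminescence. Growth restoration scores as activation.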
Hits are given with their value; - = inactive; ? = inconclusive; . = no result shown; [ ] = dose if it differs, or a comment. Unless noted, calls come from the whole dose curve; as a rule, active = well fitted curve in the direction sought with a large enough effect; inconclusive = small, poorly fitted or top-dose-only effect, or another doubt; inactive = no such curve, though single readings can be large; an effect the other way counts as inactive or inconclusive.

SMILES	FUS yeast rescue	Abeta rescue	TDP-43 yeast inh	TSG101-PTAP inh	aSyn rescue
Cc1ccc(-n2c(N)c(C(=O)N3CCN(C)CC3)sc2=S)cc1	-	-	-	-	-
O=c1c2ccccc2ncn1CCCSc1ccc(Cl)cc1	-	-	?	-	-
CCOc1cccc(C(=O)Nc2ccc(N3CCCC3)cc2)c1	-	-	-[1.82 µM]	-	-
Cc1ccc(C(C)NC(=S)NCc2ccc(F)cc2)cc1C (configuration not stated)	-	14µM	-	-	-
CCc1ccc2nc(N(Cc3cccnc3)C(=O)Cc3ccccc3)sc2c1	-	-	28µM	.	.
CCCCCCOc1ccc(NC(=O)CC2C(=O)N(CC)C(=S)N2Cc2ccco2)cc1 (configuration not stated)	.	-	?	-	14µM
COc1cc2c(=O)n(Cc3ccccc3Cl)c(=O)n(CC(=O)Nc3ccccc3)c2cc1OC	-	-	-	.	.
O=C(COC(=O)/C=C/c1ccc(Cl)cc1Cl)NCC1CCCO1 (configuration not stated)	-	-	20µM	-	-[1.84 µM]
O=C(Oc1c(-c2ccccc2)c(=O)n2c3c(cccc13)CC2)c1ccccc1	-	-	?	-	-
COc1ccc(-n2nc([N+](=O)[O-])c(=NCCc3cccc(C)c3)n2O)cc1	-	-	12.6µM	-	-
COc1ccc2c(c1)c1c(c(=O)n(CCc3ccccc3)c(=O)n1Cc1ccc(F)cc1)n2C	-	-	-	.	.
COc1ccc(CN2C(=O)C(CC(=O)NCCc3ccccn3)CC(C(=O)N3CCCCCC3)=C2C)cc1 (configuration not stated)	-	.	-	.	.
CC(C)C(N)c1csc(Nc2ccc(S(C)(=O)=O)cc2)n1 (configuration not stated)	-	-	-	.	-
CCOC(=O)c1cc(-c2ccc(F)cc2)n(CCC(=O)NCc2ccc(C)cc2)c1C	?	-	-	.	.
COc1cc(-c2coc3c(C(=O)NCc4ccc(OC)c(OC)c4)cccc23)ccc1O	-	-	14µM	.	?
S=C(NCCN1CCOCC1)N1CCN(c2cccc(Cl)c2)CC1	-	-	-	-	-
COc1cccc(CNc2nc3cc(-c4ccc(F)cc4)sc3c(=O)n2C)c1OC	-	-	-	.	-
CCc1ccc(NC(=O)C2CCCN(S(=O)(=O)c3cccc4nsnc34)C2)cc1 (configuration not stated)	-	-	-	.	.
Cn1nnnc1SCCNCc1ccc(OCc2ccc(Cl)cc2)cc1	-	-	-	.	-
CN1C(=O)C2(N=c3ccccc3=N2)c2ccccc21	-	-	11.2µM	-	-
Cc1ccc(C2C=C(c3ccc(F)cc3)Nc3nc(CCCO)nn32)cc1 (configuration not stated)	-	-	-[9.22 µM]	.	.
O=C(NCC(c1cccs1)S(=O)(=O)c1cccs1)c1ccc(C(F)(F)F)cc1 (configuration not stated)	-	-	-	.	.
O=CNc1cc(-c2cccc(F)c2)cn2c(-c3ccc(F)c(Cl)c3)cnc12	-	-	16µM	.	-
Cc1cc(-c2c(C)[nH]n(-c3ccc(Cl)cc3)c2=O)n[nH]1	?	-	22.4µM	-	?
CN(C)c1ccc(-c2cc(NC=O)c3ncc(-c4ccc(F)c(Cl)c4)n3c2)cc1	?	-	22µM	.	-
SMILES	FUS yeast rescue	Abeta rescue	TDP-43 yeast inh	TSG101-PTAP inh	aSyn rescue
COCCNc1nc2cc(-c3ccccc3)sc2c(=O)n1C	-	-	20µM	.	-
CN1C(=O)C2(OCC(C)([N+](=O)[O-])CO2)c2ccccc21 (configuration not stated)	-	-	-	-	-
C[C@@H]1O[C@H](CCc2cccc(Cl)c2)CC2=C1C(=O)OC(C)(C)O2	-	-	?	.	-
COc1ccc(C(=O)Nc2nc(-c3nnn(-c4ccc(F)cc4F)c3C)ns2)cc1	-	-	-	.	.
N#CC1=C2SCN(Cc3ccco3)CN2C(=O)CC1c1ccc(Cl)cc1 (configuration not stated)	20µM	-	-	-	-
COc1ccc(C2CC(=O)Oc3cc(OC)ccc32)cc1 (configuration not stated)	-	-	-	-	-
